# Experimental data from the supplement of paper PMC6897291.
# Test system: RIVA
# Assay: growth inhibition by drug alone (1 - RLU/untreated control) (fraction); higher = stronger inhibition
# Conditions: 177Lu-lilotomab satetraxetan 0 ug/ml
# Description: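 RIVA (RI-1) ABC-DLBCL cells were pretreated or not for 18 h with 0.5 ug/ml 177Lu-lilotomab satetraxetan (600 MBq/mg), washed and seeded (3000 cells/well) on 384-well plates pre-printed with the Selleck Cambridge Cancer Compound library. Viability was read by RealTime-Glo luminescence on days 3-6 after seeding. Effect = 1 - RLU/mean RLU of the 48 untreated no-drug control wells per plate; Bliss score = (M-E)/(1-Fa).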
Structure (SMILES),"growth inhibition by drug alone (10 nM, time (day): 3)","growth inhibition by drug alone (10 nM, time (day): 4)","growth inhibition by drug alone (10 nM, time (day): 5)","growth inhibition by drug alone (10 nM, time (day): 6)","growth inhibition by drug alone (100 nM, time (day): 3)","growth inhibition by drug alone (100 nM, time (day): 4)","growth inhibition by drug alone (100 nM, time (day): 5)","growth inhibition by drug alone (100 nM, time (day): 6)"
CCn1c(-c2nonc2N)nc2c(C#CC(C)(C)O)ncc(OC[C@H]3CCCNC3)c21,0.0369,-0.0639,-0.133,-0.326,-0.134,-0.204,-0.217,-0.34
NC(=O)Nc1sc(-c2ccc(F)cc2)cc1C(N)=O,-0.0481,-0.0689,-0.274,-0.781,-0.446,-0.283,-0.285,-0.444
OC[C@H]1O[C@@H](n2cnc3c2N=CNC[C@H]3O)C[C@@H]1O [Pentostatin],0.0173,-0.0212,-0.109,-0.624,-0.427,-0.321,-0.314,-0.387
CCc1ccc(CCOc2ccc(CC3SC(=O)NC3=O)cc2)nc1 (stereo not given) [Pioglitazone (Actos)],-0.15,-0.212,-0.202,-0.191,-0.391,-0.381,-0.369,-0.359
N#CC1(c2ccc(NC(=O)c3cccnc3NCc3ccncc3)cc2)CCCC1 [Apatinib (YN968D1)],-0.0437,0.0236,-0.0386,-0.253,-0.0842,-0.0337,-0.084,-0.223
